Experimental findings from ChEMBL document CHEMBL3988442, “University of Dundee, Small-Polar-MMV Screening Library” (2021) are described below.

SMILES strings stand for the structures. For some of these results: Results with a measured potency or affinity are listed apart.

Set-up in all cases: scale not given: direction of the effect not stated beside the values
The target of test [1] is Protein translocase subunit SecA (Escherichia coli (strain K12)) (UniProt P10408). Briefly: Assay to Identify E. coli SecA ATPase Inhibitors. Type of test: functional. The following applies: 30 µM.
In test [2] the target is T1, Ubiquitin-activating enzyme e1, putative (Leishmania donovani (strain BPK282A1)) (UniProt E9BSI1).
T1 sequence (whole entry): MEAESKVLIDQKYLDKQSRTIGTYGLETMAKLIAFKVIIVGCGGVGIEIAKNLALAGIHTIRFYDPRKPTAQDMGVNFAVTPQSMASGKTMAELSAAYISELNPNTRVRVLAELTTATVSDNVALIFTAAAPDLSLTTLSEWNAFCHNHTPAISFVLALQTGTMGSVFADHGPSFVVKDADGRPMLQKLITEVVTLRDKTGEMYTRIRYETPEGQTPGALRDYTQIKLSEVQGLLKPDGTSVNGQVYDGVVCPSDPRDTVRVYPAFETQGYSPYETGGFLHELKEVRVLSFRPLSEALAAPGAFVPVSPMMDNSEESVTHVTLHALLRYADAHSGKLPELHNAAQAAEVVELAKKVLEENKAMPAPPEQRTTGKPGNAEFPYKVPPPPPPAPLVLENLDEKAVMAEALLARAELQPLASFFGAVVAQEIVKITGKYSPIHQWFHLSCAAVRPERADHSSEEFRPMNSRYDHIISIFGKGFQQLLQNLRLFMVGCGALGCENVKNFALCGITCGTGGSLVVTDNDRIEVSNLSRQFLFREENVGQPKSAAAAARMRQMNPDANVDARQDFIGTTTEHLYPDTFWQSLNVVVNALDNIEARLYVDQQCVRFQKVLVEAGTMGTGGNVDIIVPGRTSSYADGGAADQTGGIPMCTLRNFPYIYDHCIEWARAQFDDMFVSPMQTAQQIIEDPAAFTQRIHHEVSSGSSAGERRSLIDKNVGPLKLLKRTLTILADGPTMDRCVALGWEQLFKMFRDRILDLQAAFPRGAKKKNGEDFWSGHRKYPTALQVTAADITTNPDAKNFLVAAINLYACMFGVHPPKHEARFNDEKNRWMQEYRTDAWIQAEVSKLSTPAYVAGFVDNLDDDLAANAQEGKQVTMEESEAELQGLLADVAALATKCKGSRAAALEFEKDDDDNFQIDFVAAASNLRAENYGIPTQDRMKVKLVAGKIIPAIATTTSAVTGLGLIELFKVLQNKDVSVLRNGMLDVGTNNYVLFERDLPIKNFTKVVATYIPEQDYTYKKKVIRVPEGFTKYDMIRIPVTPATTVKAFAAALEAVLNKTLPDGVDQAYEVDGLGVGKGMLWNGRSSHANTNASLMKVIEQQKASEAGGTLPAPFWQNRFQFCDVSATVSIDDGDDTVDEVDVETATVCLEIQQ
Description: Leishmania donovani Ubiquitin Activating Enzyme (LdE1). The note with it: 30 µM. Type of test: functional.

Test [3] concerns the target AMP-activated protein kinase, AMPK (Homo sapiens) (UniProt P54646+O43741+P54619+Q9UGJ0+Q9Y478+Q13131+Q9UGI9). Briefly: AMP-dependent Kinase enzyme assay. An in vitro enzyme assay that detects ADP turnover that is directly proportional to AMPK activity. This uses naive AMPK that is activated during the assay with MK-8722. Type of test: functional. The note with it: 30 µM.

Test [4] concerns the target Sialic acid-binding Ig-like lectin 9 (Homo sapiens) (UniProt Q9Y336). Description: Hs-Siglec9 ALPHAscreen SOP 20170721. The note with it: 10 µM.
For another test, the system named is Trypanosoma cruzi. Description: Trypanosoma cruzi phosphomannomutase and mannose-1-phosphate guanylyltransferase assay. The following applies: 10 µM. Type of test: functional.
In test [5] the target is T2, Arginase-2, mitochondrial (Homo sapiens) (UniProt P78540).
T2 sequence (whole entry): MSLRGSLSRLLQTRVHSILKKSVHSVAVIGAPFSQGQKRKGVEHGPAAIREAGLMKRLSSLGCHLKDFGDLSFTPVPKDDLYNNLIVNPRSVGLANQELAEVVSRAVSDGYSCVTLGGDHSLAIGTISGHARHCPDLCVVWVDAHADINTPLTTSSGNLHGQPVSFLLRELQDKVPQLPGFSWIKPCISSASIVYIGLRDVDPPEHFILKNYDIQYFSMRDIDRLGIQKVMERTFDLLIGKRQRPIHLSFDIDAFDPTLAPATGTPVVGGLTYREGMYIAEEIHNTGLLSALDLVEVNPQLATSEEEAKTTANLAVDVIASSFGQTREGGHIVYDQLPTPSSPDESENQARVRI
Description: in vitro enzyme assay to detect the production of urea directly proportional to the activity of Arginase II. Also: in the data most compounds retested in dose-response had high values. The test is classed as functional. The following applies: 33.3 µM.

Test [6] has as its target T3, Proteasome subunit beta (Trypanosoma cruzi) (UniProt O96673).
T3 sequence (whole entry): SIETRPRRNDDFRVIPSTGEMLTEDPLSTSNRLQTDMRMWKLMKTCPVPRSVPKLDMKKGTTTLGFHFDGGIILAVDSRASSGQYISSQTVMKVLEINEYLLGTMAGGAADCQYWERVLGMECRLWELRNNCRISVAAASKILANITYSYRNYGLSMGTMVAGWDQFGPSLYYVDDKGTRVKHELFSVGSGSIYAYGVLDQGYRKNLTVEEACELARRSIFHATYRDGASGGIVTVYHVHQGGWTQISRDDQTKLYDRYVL
Briefly: Trypanosoma cruzi proteasome chymotrypsin-like activity (TcProtChymo) assay. Also: in the data most compounds retested in dose-response had high values. The following applies: 9.37 µM. The test is classed as functional.

The species named for a further test is Homo sapiens. Briefly: To identify inhibition of the IFN signalling (Jak-Stat) pathway via expression of an eGFP reporter gene under the control of an IFN-stimulated response element (ISRE) containing MxA promoter. The note with it: 30 µM. The test is classed as functional. In general terms: Reporter assays use an easily measured gene product as a stand-in for the process of interest.

In test [7] the target is T4, Tyrosyl-tRNA synthetase, putative (Trypanosoma cruzi (strain CL Brener)) (UniProt Q4DSP6).
T4 sequence (whole entry): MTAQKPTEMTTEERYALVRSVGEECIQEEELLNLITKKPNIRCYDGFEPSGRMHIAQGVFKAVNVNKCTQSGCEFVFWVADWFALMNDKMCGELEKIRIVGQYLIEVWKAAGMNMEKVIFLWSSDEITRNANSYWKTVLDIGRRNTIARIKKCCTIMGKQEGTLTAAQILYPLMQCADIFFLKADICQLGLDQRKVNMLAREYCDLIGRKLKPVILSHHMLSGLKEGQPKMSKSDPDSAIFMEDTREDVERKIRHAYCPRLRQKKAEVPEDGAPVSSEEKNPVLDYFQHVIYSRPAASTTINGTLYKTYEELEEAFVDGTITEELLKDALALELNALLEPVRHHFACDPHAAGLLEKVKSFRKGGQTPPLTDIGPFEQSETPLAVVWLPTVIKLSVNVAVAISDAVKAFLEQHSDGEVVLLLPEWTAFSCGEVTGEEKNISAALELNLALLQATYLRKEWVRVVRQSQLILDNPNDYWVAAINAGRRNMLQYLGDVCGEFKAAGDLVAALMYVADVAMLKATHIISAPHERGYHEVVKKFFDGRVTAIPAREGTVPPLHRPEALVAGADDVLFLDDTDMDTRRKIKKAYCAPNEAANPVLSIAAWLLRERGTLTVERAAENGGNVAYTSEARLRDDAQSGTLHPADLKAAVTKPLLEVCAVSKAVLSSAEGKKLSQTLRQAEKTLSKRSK
Description: Trypanosoma cruzi tyrosyl tRNA synthetase (TcYRS) _High Tyrosine SOP. Also: in the data most compounds retested in dose-response had high values. The test is classed as functional. The note with it: 30 µM.

The target of test [8] is T4, Tyrosyl-tRNA synthetase, putative (Trypanosoma cruzi (strain CL Brener)). Description: Trypanosoma cruzi tyrosyl tRNA synthetase (TcYRS) SOP. The test is classed as functional. The note with it: 30 µM.
Test [9] addresses Chromo domain-containing protein 1 (Saccharomyces cerevisiae (strain ATCC 204508 / S288c) (Baker's yeast)) (UniProt P32657). Briefly: ScCHD-1 Enzyme Inhibition Assay. Also: in the data most compounds retested in dose-response had high values. Type of test: functional. The note with it: 30 µM.

Sialic acid-binding Ig-like lectin 9 (Homo sapiens), sequence (Q9Y336 whole entry): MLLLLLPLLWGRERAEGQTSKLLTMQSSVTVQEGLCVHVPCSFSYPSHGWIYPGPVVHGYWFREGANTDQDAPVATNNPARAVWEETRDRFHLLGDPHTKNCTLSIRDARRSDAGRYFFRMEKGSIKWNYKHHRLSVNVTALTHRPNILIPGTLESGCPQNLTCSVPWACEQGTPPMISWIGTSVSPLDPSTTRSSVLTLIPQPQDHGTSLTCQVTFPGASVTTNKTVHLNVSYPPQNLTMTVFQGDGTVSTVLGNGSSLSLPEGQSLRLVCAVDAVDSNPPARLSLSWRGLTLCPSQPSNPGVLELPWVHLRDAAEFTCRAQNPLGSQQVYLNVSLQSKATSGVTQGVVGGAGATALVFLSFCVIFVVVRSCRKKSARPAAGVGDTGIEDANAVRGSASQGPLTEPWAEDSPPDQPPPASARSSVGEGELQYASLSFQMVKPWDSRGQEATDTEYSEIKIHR
Chromo domain-containing protein 1 (Saccharomyces cerevisiae (strain ATCC 204508 / S288c) (Baker's yeast)), sequence (P32657 whole entry, the tested form may be a part): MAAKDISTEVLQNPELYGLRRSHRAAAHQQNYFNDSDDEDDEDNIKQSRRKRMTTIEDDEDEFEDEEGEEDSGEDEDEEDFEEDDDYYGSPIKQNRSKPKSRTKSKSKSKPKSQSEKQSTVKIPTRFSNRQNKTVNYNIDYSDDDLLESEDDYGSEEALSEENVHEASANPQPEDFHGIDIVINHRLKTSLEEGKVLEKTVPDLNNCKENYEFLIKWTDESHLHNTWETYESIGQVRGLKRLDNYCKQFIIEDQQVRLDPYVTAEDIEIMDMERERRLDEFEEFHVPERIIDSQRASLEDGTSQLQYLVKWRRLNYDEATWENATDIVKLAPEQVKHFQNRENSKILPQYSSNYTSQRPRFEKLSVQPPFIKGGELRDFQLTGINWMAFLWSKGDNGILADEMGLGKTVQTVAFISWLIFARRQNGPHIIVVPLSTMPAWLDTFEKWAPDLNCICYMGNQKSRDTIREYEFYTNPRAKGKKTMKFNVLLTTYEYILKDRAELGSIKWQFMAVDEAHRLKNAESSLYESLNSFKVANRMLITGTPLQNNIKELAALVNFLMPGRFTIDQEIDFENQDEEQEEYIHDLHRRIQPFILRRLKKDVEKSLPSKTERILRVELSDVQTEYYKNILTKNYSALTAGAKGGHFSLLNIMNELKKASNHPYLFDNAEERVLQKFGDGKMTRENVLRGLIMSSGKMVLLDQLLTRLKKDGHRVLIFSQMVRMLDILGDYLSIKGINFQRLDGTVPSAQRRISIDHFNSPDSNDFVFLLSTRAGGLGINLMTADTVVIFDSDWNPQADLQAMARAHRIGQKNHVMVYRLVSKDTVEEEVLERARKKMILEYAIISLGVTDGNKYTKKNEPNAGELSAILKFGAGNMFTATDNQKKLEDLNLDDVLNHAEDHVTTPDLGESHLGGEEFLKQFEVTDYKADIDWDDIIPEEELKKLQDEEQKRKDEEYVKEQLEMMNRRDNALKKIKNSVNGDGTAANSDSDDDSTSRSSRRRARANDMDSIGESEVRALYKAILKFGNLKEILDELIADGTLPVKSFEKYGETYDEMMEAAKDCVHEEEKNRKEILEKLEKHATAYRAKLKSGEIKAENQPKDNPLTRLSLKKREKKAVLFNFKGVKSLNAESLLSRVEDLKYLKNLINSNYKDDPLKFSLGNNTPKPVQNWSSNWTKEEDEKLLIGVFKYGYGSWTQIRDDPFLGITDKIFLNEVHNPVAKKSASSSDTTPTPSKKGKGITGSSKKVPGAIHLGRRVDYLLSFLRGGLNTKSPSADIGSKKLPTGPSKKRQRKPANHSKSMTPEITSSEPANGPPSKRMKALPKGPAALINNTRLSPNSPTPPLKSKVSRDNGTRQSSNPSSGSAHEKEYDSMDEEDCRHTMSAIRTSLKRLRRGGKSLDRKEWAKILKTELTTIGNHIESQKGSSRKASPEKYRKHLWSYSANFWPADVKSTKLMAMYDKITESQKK
Protein translocase subunit SecA (Escherichia coli (strain K12)), sequence (P10408 whole entry): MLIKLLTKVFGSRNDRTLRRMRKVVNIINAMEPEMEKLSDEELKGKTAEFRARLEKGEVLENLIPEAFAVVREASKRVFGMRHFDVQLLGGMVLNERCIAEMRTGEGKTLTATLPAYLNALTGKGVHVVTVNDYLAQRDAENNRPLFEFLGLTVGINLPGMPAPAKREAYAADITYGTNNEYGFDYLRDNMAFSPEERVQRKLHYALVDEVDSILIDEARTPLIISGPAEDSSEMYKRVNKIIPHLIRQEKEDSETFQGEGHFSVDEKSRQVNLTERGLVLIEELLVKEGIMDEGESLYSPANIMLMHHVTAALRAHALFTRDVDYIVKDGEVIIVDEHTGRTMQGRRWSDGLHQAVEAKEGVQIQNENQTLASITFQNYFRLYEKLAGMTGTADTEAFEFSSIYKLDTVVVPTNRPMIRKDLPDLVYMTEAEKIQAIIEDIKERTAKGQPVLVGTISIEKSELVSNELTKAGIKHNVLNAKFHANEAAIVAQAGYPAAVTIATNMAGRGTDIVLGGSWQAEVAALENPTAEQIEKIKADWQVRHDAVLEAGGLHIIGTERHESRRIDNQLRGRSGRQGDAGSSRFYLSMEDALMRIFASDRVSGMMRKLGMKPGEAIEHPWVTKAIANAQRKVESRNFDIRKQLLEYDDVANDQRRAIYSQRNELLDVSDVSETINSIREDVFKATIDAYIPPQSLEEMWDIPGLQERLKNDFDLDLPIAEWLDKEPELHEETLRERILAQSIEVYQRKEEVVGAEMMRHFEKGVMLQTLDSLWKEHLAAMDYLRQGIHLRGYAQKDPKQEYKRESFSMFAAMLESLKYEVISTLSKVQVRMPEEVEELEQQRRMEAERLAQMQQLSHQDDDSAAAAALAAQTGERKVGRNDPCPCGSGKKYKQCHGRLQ

Consider `Cc1ccc(CN(Cc2cccnc2)C2CC(C)(C)NC(C)(C)C2)s1`, for which the Percent Effect in test [1] is -5.72%; in test [2], 1.35%; in test [3], 9.33%; in test [4], -0.663%; in the test with Trypanosoma cruzi, -3.36%; in test [5], -5.8%. Besides, the Percent Effect in test [6] is 10.1%; in the test filed under Homo sapiens, 13.4%; in [7] it was 2.15%; in [8] it was -1.3%; in test [9], -9.11%.

Consider `Cc1cc(N2CCN(C(=O)c3cc(Cl)c[nH]3)CC2)nc(N)n1`, for which the Percent Effect in [1] was 0.0114%; in [2] it was 8.22%; in test [3], -3.11%; in test [4], 13.8%; with Trypanosoma cruzi, 5.36%; in test [5] it was -2.4%. For the same compound, the Percent Effect is 15.3% in [6]; 17.5% in the test filed under Homo sapiens; 10.4% in [7]; 13.6% in test [8]; -0.523% in [9].

Regarding `Cc1cc(C)c(CNC(=O)N2CCN(c3ncccn3)CC2)c(=O)[nH]1`, the Percent Effect is -6.02% in test [1]; 7.89% in [2]; -4.85% in [3]; 6.02% in [4]; 5.08% in the test with Trypanosoma cruzi; 3.45% in [5]. For the same compound, the Percent Effect in test [6] is 16.5%; in the test filed under Homo sapiens, 2.72%; in test [7], 3.43%; in test [8], 7.32%; in test [9], -10.9%.

On to `COc1c(CNC(c2nccn2C)C(C)C)c(C)nn1C` (stereo unspecified), for which the Percent Effect in [1] is 1.37%; in test [2], -5.26%; in [3] it was 0.924%; in test [4], 13.8%; in the test on Trypanosoma cruzi, -2.07%; in [5], -2.68%. Further, the Percent Effect in test [6] is 2.84%; in the test filed under Homo sapiens it was -7.86%; in [7], 6.37%; in [8], 0%; in test [9], 4.67%.

As for `CCOc1ccccc1OC1CCN(C(=O)c2ccc(=O)[nH]n2)CC1`, the Percent Effect was -2.99% in [1]; 13.2% in test [2]; 2.58% in [3]; 7.38% in [4]; 3.76% with Trypanosoma cruzi; 2.3% in [5]. The Percent Effect was 12.9% in test [6]; 6.53% in the test filed under Homo sapiens; 5.39% in test [7]; 19.5% in test [8]; -2.32% in test [9].

Regarding `N#Cc1ccccc1CN1C[C@@H]2CC[C@H](C1)N(Cc1cscn1)C2=O`, the Percent Effect in test [1] was -1.93%; in test [2], 5.41%; in test [3] it was -3.34%; in test [4], 8.56%; in the test on Trypanosoma cruzi it was -2.9%; in test [5], -1.91%. Also, the Percent Effect in test [6] is 9.14%; in the test filed under Homo sapiens, -7.44%; in [7] it was 3.7%; in test [8], -14.6%; in test [9] it was -3.95%.

With `CSCC(C)(O)CNC(=O)c1cc(Br)ccc1Cl` (stereo unspecified), the Percent Effect in test [1] was -6.56%; in [2], 2.74%; in test [3] it was -10.3%; in [4], 29.6%; in the test with Trypanosoma cruzi, 9.01%; in test [5], -4.54%. Besides, the Percent Effect in [6] is 18.1%; in the test filed under Homo sapiens, 10.3%; in test [7], 3.23%; in test [8] it was 17.5%; in [9], 34.8%.

In the case of `Cc1cc2c(cc1C)C(NCc1nnc3n1CCCCC3)CCCO2` (stereo unspecified), the Percent Effect in [1] is 0.0306%; in [2], 2.7%; in test [3], -8.53%; in [4] it was 10.2%; in the test on Trypanosoma cruzi it was 6.94%; in test [5], 17.1%. For the same compound, the Percent Effect in test [6] is 0.944%; in the test filed under Homo sapiens, -23.2%; in test [7], 2.15%; in test [8], 6.17%; in [9], -5.02%.

In the case of `CS(=O)(=O)NC1CCN(C(=O)NCCc2ccccc2F)CC1`, the Percent Effect in test [1] was -4.12%; in [2], 8.11%; in test [3] it was -6.29%; in [4], 9.26%; with Trypanosoma cruzi, 2.14%; in [5] it was 2.03%. Moreover, the Percent Effect is 12% in [6]; 10.3% in the test listed under Homo sapiens; 6.93% in test [7]; 25.6% in test [8]; -11.2% in test [9].

As for `CCC(O)CN1CCN(C(=O)c2ccnc(N(C)C)c2)CC1` (stereo unspecified), the Percent Effect in test [1] is -1.16%; in test [2], 5.41%; in test [3], -5.16%; in test [4], 13%; in the test on Trypanosoma cruzi, 6.37%; in test [5], 14.3%. Further, the Percent Effect was 4.83% in test [6]; -0.0962% in the test listed under Homo sapiens; 1.59% in test [7]; 12.2% in test [8]; -4.75% in [9].

On to `CN(Cc1nnc(-c2ccco2)o1)CC1CCCN1c1cccnn1` (stereo unspecified), for which the Percent Effect is -4.76% in test [1]; 10.4% in test [2]; -4.64% in test [3]; -13.5% in test [4]; -0.881% in the test on Trypanosoma cruzi; 2.32% in test [5]. Further, the Percent Effect was 21.9% in test [6]; 15.6% in the test filed under Homo sapiens; 4.76% in test [7]; 9.41% in test [8]; -19.2% in [9].
